From PubChem BioAssay (EPA / NIEHS) come the findings set out here.

Structures are written as SMILES. Several values for one entry are separate records, joined by “and”; a condition that tells them apart may be missing. Identical values can stand only once. Activity calls are given as the source filed them. The calls were made as follows: active = hit-call score of the fitted dose curve at least 0.9, where 1 is the maximum; inactive = score below 0.9.

Read-out in the assay: Plasminogen activator inhibitor-1 (PAI1), SERPINE1 (gene 5054)
Nature of the assay: BSK_BE3C_PAI1: BioMAP Diversity Plus: BE3C Assay for Plasminogen activator inhibitor-1 (PAI1) Biomarker Activity (AID 2283037). The conditions noted are these: primary human bronchial epithelial cells; actives raise or lower the signal. The procedure: BSK_BE3C is a cell-based, multiplexed-readout assay that uses bronchial epithelial cell, a human lung primary cell, with measurements taken at 24 hours after chemical dosing in a 96-well plate.BSK_BE3C_PAI1 is an assay component measured in the BSK_BE3C assay. It measures PAI-1 antibody related to regulation of gene expression using ELISA technology.Data from the assay component BSK_BE3C_PAI1 was analyzed into 1 assay endpoint. This assay endpoint, BSK_BE3C_PAI1, was analyzed with bidirectional fitting relative to DMSO as the negative control and baseline of activity. Using a type of binding reporter, gain or loss-of-signal activity can be used to understand changes in the signaling as they relate to the gene SERPINE1. Furthermore, this assay endpoint can be referred to as a primary readout, because this assay has produced multiple assay endpoints where this one serves a signaling function. To generalize the intended target to other relatable targets, this assay endpoint is annotated to the cytokine intended target family, where the subfamily is plasmogen activator inhibitor.
The levels of cell surface (or secreted, indicated by the prefix "s") biomarker endpoints were measured by ELISA. Overt cytotoxicity to cells in confluent adherent cultures (all systems other than the BT system) was assessed by measuring total protein levels using sulforhodamine B (SRB) staining in parallel cultures at the time of biomarker measurements, indicated as SRB endpoints. For proliferation assays for adherent cell types, individual cell types are cultured at sub-confluence and relative cell numbers quantified by SRB staining at time points optimized for each system (48 h: 3C and CASM3C systems; 72 h: BT and HDF3CGF systems; 96 h: SAg system). SRB was performed by staining cells with 0.1% SRB after fixation with 10% TCA and reading wells at 560 nm.Viability and proliferation of PBMC (T cells) was quantified by Alamar Blue reduction for the SAg and BT systems. For PBMC viability (referred to as PBMC Cytotoxicity within the assay endpoint names), cells were plated (75,000/well in a 96-well plate) and then chemical samples added for 1 h before addition of activators, SEB and TSST-1 (20 ng/mL final concentration each). Cells were incubated for 90 h. Then, Alamar Blue (20 uL/well) (Invitrogen, Cat DAL1100) was added for 6 h, and the plates were read with a fluorescence microplate reader at 546/580 nm (excitation/emission). For PBMC proliferation, cells were plated and activated as above but incubated for only 16 h prior to addition of Alamar Blue. Plates were read after 6 h.
With `C=CCc1ccc2c(c1)OCO2`, the outcome was inactive.

For the molecule `O=[N+]([O-])C(Br)(CO)CO`, the result was inactive. Same read-out and setting: the entry for `CN(C)c1ccc(C(=O)c2ccc(N(C)C)cc2)cc1` is “inactive”; for `N#CC(Br)Br` it is “inactive”.

The term AC50 denotes the concentration at which the activity in the assay is half-maximal. Consider `Cc1cc(N=Nc2ccccc2C)ccc1N`, for which the AC50 is 12 µM (active).

In the case of `O=C(N[C@H](c1ccccc1)[C@@H]1CN2CCC1CC2)c1c(Cl)ccc(C(F)(F)F)c1Cl`, the AC50 was 29.7 µM (active). `Nc1ccc(Cc2ccc(N)cc2)cc1`: the result was inactive.

Consider `Nc1cc(Cl)cc(C(=O)O)c1Cl`, for which the outcome was inactive. On to `CCCCCOC(=O)c1ccccc1C(=O)OCCCCC`, for which the outcome was inactive. Turning to `Nc1ccc(Oc2ccc(N)cc2)cc1`, the result was inactive.

In the case of `Cc1ccc(N)c(N)c1`, the outcome was inactive. Consider `CO[C@@H]1[C@H](OC(=O)NC(=O)CCl)CC[C@]2(CO2)[C@H]1[C@@]1(C)O[C@@H]1CC=C(C)C`, for which the AC50 is 6.98 µM (active).

For `CCOc1cccc(C2(N3CCN(c4ccccc4)CC3)CCC(C)CC2)c1` (stereo not given), the outcome was inactive.

`Clc1ccccc1Cl`: the outcome was inactive.

Turning to `Clc1ccc(C(c2ccc(Cl)cc2)C(Cl)Cl)cc1`, the AC50 is 34.4 µM (active).

With `CC(C)(C)OOC(=O)c1ccccc1`, the outcome was inactive. For `CCNS(=O)(=O)C(F)(F)C(F)(F)C(F)(F)C(F)(F)C(F)(F)C(F)(F)C(F)(F)C(F)(F)F`, the AC50 is 19.3 µM (active) and 4.88 µM (active) and 4.37 µM (active).

Turning to `CC(C)N(Cc1ccccc1)C(=O)C(C)(C)C`, the outcome was inactive. Same read-out and setting: as for `CCN(CC)CCO`, the entry is “inactive”; as for `OCCOCCO`, “inactive”. As for `CCC(C)c1ccc(O)cc1` (stereo not given), the result was inactive. Turning to `CC(C)COC(=O)c1ccccc1C(=O)OCC(C)C`, the outcome was inactive. Take `Nc1ccc([N+](=O)[O-])cc1`: the result was inactive. Consider `Nc1ccc(N=Nc2ccccc2)cc1`, for which the outcome was inactive. With `Clc1ccc(Cl)c(Cl)c1`, the outcome was inactive. On to `c1ccc2c(c1)-c1cccc3cccc-2c13`, for which the outcome was inactive.

Turning to `COc1cc(C=O)cc2c1[C@H](COC(N)=O)[C@]1(OC(C)=O)ON2C[C@H]2[C@@H]1N2C(C)=O`, the AC50 was 1.99 µM (active).

For the molecule `CS(=O)(=O)NC(=O)c1cc(Oc2ccc(C(F)(F)F)cc2Cl)ccc1[N+](=O)[O-]`, the outcome was inactive. Turning to `CCC[CH2][Sn]([Cl])([CH2]CCC)[CH2]CCC`, the AC50 was 0.146 µM (active). In the case of `C[C@]12C=CC3=C4CCC(=O)C=C4CC[C@H]3[C@@H]1CC[C@@H]2O`, the outcome was inactive. `CCCCCCCCOC(=O)c1ccc(C(=O)OCCCCCCCC)c(C(=O)OCCCCCCCC)c1`: the result was inactive. On to `Brc1ccc(Oc2ccccc2)cc1`, for which the outcome was inactive. For `OCCCl`, the result was inactive. For the molecule `CC(C)(C)OOC(C)(C)CCC(C)(C)OOC(C)(C)C`, the result was inactive. In the case of `ClC1=C(Cl)[C@]2(Cl)[C@H]3[C@H]([C@@H]4C=C[C@H]3C4)[C@@]1(Cl)C2(Cl)Cl`, the AC50 was 34 µM (active).

Take `C[N+](C)(C)CC1CO1` (stereo not given): the result was inactive. `COP(=S)(OC)SCN1C(=O)c2ccccc2C1=O`: the outcome was inactive.

Take `CCCCCCCCn1sccc1=O`: the AC50 was 7.33 µM (active). For the molecule `Oc1ccc2ccc3cccc4ccc1c2c34`, the AC50 is 27.5 µM (active). Turning to `COC(=O)Nc1nc2ccccc2[nH]1`, the result was inactive.
